Assay outcomes: PubChem BioAssay, several laboratories
Hits are enriched below; roughly 0.5% of the tested compounds scored in any of these assays.
E coli growth-1: bacterial growth inhibition, counter-screen for AddAB inhibitors. E. coli V3065 growth, OD600 absorbance, 18 h. inhibition, % at 11.9 µM. hit rate 0.27% among 330,000;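 active = inhibition above the campaign's mean inhibition across all tested compounds plus 3 SD, cut at about 9.9% in these data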;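 note: uninfected addAB+ strain grown without phage in ampicillin broth; 0% = DMSO wells and 100% = ciprofloxacin 0.95 µg/ml wells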
AddAB inh: less growth of phage-infected E. coli with AddAB; E. coli expressing H. pylori AddAB, absorbance growth; inhibition, % at 11.9 µM; hit rate 0.29% among 330,000; AID 435030; in the data active = inhibition above about 12%;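 note: 0% = vehicle wells of infected cells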
phage Ecoli inh: E. coli growth loss with phage present | AID 651602 | hit rate 0.26% among 360,000 | inhibition, % at 11.9 µM | growth absorbance; in the data active = inhibition above about 11%
E coli growth-2: E. coli growth inhibition. OD600 absorbance (concentration not given with the values). Escherichia coli growth, OD600, 23 h; hits give low values. hit rate 0.21% among 330,000;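 active = OD600 absorbance below the run mean of sample wells minus 3.6 SD, in any replicate, cut at about 0.56 in these data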
Tat transport: blocks Tat-dependent protein export in E. coli. inhibition, % at 10 µM. AID 488895. hit rate 0.036% among 340,000. E. coli MC4100 TorA-mCherry Tat export, fluorescence;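 active = mean replicate inhibition at least 50% and at least half of replicates individually reaching 50%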;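 note: exported cargo escapes ClpAP degradation while cytoplasmic cargo is degraded and loses fluorescence; 0% = median of neutral control wells and 100% = median of NaSCN control wells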
The depositor's hits bear a star; . = not tested or not shown; ! = a repeat was not active.

SMILES | E coli growth-1 | AddAB inh | phage Ecoli inh | E coli growth-2 | Tat transport
CC(=NOC(=O)c1ccc(C)cc1)c1sc(C)nc1C | . | . | . | 0.68 | .
Cc1ccc(-c2cc(C(=O)Nc3ccncc3)c3ccccc3n2)cc1 | 1 | -1 | 3 | 0.71 | 2
Cc1cccc(-c2cc(=O)c(C(=O)O)cn2-c2ccc(F)cc2F)c1 | 1 | 4 | 2 | 0.56 | 7
CN(C)CCn1nnnc1SCC1=C(C(=O)O)N2C(=O)C(NC(=O)Cc3csc(N)n3)C2SC1 (stereo not drawn) | . | . | . | 0.061* | .
CCOC(=O)Nc1ccc(S(=O)(=O)Nc2onc(C)c2C)cc1 | -2 | 1 | -1 | 0.66 | .
O=C(NN=Cc1ccc([N+](=O)[O-])o1)C(O)c1ccccc1 (stereo not drawn) | . | . | . | 0.44* | .
O=C(Nc1ccncc1)Nc1ccc(F)c(Cl)c1 | 1 | 4 | 6 | 0.51* | -3
Cc1ccc(NC(=O)C2CCCN(c3ncccn3)C2)cc1F (stereo not drawn) | 9.8* | 7 | 1 | 0.63 | -4
O=C(O)CN1C(=O)/C(=C\c2cc([N+](=O)[O-])ccc2OCc2ccccc2Cl)SC1=S | -1 | 3 | 2 | 0.54* | 3
CCCCCCn1ccc(=N)cc1 | -1 | 4 | 1 | 0.77 | 3
CCCOc1ccc(C(=O)NNC(=S)NC(C)=O)cc1 | -7 | 4 | 7 | 0.27* | -19
C(=NNC1=Nc2cccc3cccc1c23)c1cccnc1 | . | . | . | 0.64 | .
O=C(O)c1ccnc(Cl)c1 | -1 | 1 | 1 | 0.65 | -7
COCc1cc(C=NNC(=O)Cc2ccc(Cl)cc2)ccc1OC | . | . | . | 0.25* | .
O=C(Nc1ccc([N+](=O)[O-])cc1Cl)c1cc(Cl)ccc1O | 0 | -3 | 3 | 0.45* | -22
S=c1[nH]nc(COc2ccccc2)n1N=Cc1ccc(Br)s1 | . | . | . | 0.66 | .
COC(=O)NN=Cc1ccc([N+](=O)[O-])o1 | . | . | . | 0.051* | .
Cc1cc(Cl)ccc1NNC(=O)c1cccs1 | 3 | 5 | 6 | 0.64 | -15
CC(C)CNC(=S)NC(=O)c1csc([N+](=O)[O-])c1 | -1 | 4 | 1 | 0.57 | -15
COc1ccc(C(=O)NC(=S)NNC(=O)c2cnccn2)cc1 | -5 | -3 | -2 | 0.43* | 4
CNCC(Cc1ccccc1)NCC(Cc1cccc2ccccc12)NCCc1ccc(C)cc1 (stereo not drawn) | . | . | . | 0.048* | .
N/C(=N\N=Cc1ccc(F)cc1)NN=Cc1ccc(F)cc1 | . | . | . | 0.42* | .
CCCCCN=C(N)NN=Cc1c[nH]c2ccc(OC)cc12 | . | . | . | 0.059* | .
O=C(O)c1ccc(C=C2SC(=Nc3ccccc3)N(c3ccccc3)C2=O)cc1 | . | . | . | 0.75 | .
CC1CN(C(C)CO)C(=O)Cc2cc(NC(=O)Cc3ccccc3)ccc2OC1CN(C)S(=O)(=O)c1cccs1 (stereo not drawn) | . | . | . | 0.7 | .
SMILES | E coli growth-1 | AddAB inh | phage Ecoli inh | E coli growth-2 | Tat transport
CCOc1ccc(C2Nc3cccc4cccc(c34)N2)cc1OC | 2 | 2 | 3 | 0.56* | -2
Cc1cc(C)n(CC(=O)NC2C(=O)N3C(C(=O)O)=C(CSc4nnc(C)s4)CSC23)n1 (stereo not drawn) | 1 | 2 | 5 | 0.19* | 22
CNC(CC(C)C)C(=O)NC1C(=O)NC(CC(N)=O)C(=O)NC2C(=O)NC3C(=O)NC(C(=O)NC(C(=O)O)c4cc(O)cc(O)c4-c4cc3ccc4O)C(O)c3ccc(c(Cl)c3)Oc3cc2cc(c3OC2OC(CO)C(O)C(O)C2OC2C[C@](C)(N)C(O)C(C)O2)Oc2ccc(cc2Cl)C1O (stereo partly drawn) | 0 | -3 | 7 | 0.4* | -37
NC(N)=N/N=C/c1c(Cl)cccc1Cl | 12*! | 6 | 7 | . | 3
COc1ccccc1C(NC(C)=O)c1cc(Cl)c2cccnc2c1O (stereo not drawn) | 4 | -1 | 3 | 0.69 | -7
CCCC(=O)NC(c1ccc(N(C)C)cc1)c1c(O)ccc2ccccc12 (stereo not drawn) | -3 | -3 | 4 | 0.67 | 1
COC(=O)NN=Cc1cn(Cc2ccccc2Cl)c2ccccc12 | . | . | . | 0.68 | .
O=Cc1ccc2ccc3cccnc3c2n1 | 5 | 5 | 2 | 0.68 | -13
O=S1(=O)CCC(NC(=S)SCCOc2ccccc2)C1 (stereo not drawn) | 1 | -1 | 4 | 0.49* | -32
O=C1OCC(CO)(CO)N=C1NNc1ccc(Cl)c(Cl)c1 | -1 | 1 | 7 | 0.18* | 1
CC(=NNC(=O)c1ccccc1OCCOc1ccccc1)c1ccccc1F | . | . | . | 0.66 | .
COc1ccc(C(C)=NNc2nc3ccccc3n3cnnc23)cc1OC | . | . | . | 0.7 | .
Cc1cc(C)nc(N=C(N)Nc2cccc(OCc3ccccc3)c2)n1 | . | . | . | 0.62 | .
S=C(Nc1ccc(Cl)c(Cl)c1)NC1CCN(Cc2ccccc2)CC1 | 11* | 11 | 8 | 0.58 | -6
Cc1ccc(C(=O)N/N=C\c2ccc(-c3ccc([N+](=O)[O-])cc3)o2)cn1 | 0 | 0 | 4 | . | 1
O=C(CSc1cccc[n+]1[O-])c1cc(Cl)ccc1Cl | -1 | 5 | 0 | 0.12* | 1
COc1ccc(CNc2ccc3c(c2)nc(C)n3C)cc1OC | 13* | -2 | 0 | 0.65 | -2
S=C(NCc1cccnc1)Nc1ccc(Cl)c(Cl)c1 | 11* | 11 | 10 | 0.49 | -12
O=[N+]([O-])c1cc(C(F)(F)F)ccc1NCCNC(=S)Nc1ccc(Cl)cc1 | 10* | 9 | 7 | 0.61 | 12
Cc1cc2ccccn2c1C(=O)c1cccc([N+](=O)[O-])c1 | 1 | 1 | 2 | 0.74 | -4
COc1ccccc1NC(=O)CN(Cc1ccco1)C(=O)c1cc2ccccc2o1 | -3 | 2 | . | 0.54* | 3
O=C1Nc2ccccc2/C1=C\C(=O)c1ccccc1 | -3 | 2 | 0 | 0.65 | 2
COc1ccc(OCC(O)CNC(=O)c2ccc(Br)cc2)cc1 (stereo not drawn) | 2 | 0 | 3 | 0.73 | 1
COc1cccc(C=NNC(=O)c2ccc(-c3ccccc3)cc2)c1O | . | . | . | 0.72 | .
COc1cccc(C=Nn2cnc3cc(C)c(C)cc32)c1OC | . | . | . | 0.69 | .
SMILES | E coli growth-1 | AddAB inh | phage Ecoli inh | E coli growth-2 | Tat transport
Cc1cc(C)nc(SCC(=O)Nc2ccc(N3CCOCC3)cc2)n1 | 1 | 5 | 3 | 0.68 | -2
CCN1/C(=C/C=C/C=C/c2sc3ccccc3[n+]2CC)Sc2ccccc21 | 20* | 23* | . | . | .
O=C(Nc1cccc(Cl)c1)c1cc(N=Nc2ccc([N+](=O)[O-])cc2Cl)ccc1O | 1 | 2 | 3 | 0.5* | -3
CCN(CC)C(=O)c1ccc(/C=C/c2c[nH]c3ccccc23)[n+](C)c1 | 0 | 2 | 1 | 0.72 | -5
Cc1ccc(NC(=O)NNC(=O)c2cc3ccccc3cc2O)cc1C | 5 | 9 | 7 | 0.67 | 0
CCc1ccc(C=NNC(=S)NCCc2ccccc2)cc1 | . | . | . | 0.72 | .
COc1ccc2cc(C(=O)C3CCCN(C(=O)Cc4c(C)noc4C)C3)ccc2c1 (stereo not drawn) | -2 | 1 | -2 | 0.54* | -2
O=C(NN=Cc1ccc[nH]1)c1ccncc1 | . | . | . | 0.65 | .
